Shown are actives, neighbours in structure and some others; about 8.3% of the full set was active somewhere.
MCF10A rerep: inducers of DNA re-replication in MCF 10A breast cells; MCF 10A DNA re-replication, Hoechst nuclear intensity, 48 h; Potency, µM (series often up to 46.1 µM), actives largely listed as activators; actives 2.9% (n = 350,000); also: nearly all actives have a fitted effect of over 50% in size
Gal4-VP16 FLuc: inhibits Gal4-VP16 luciferase reporter, ROR gamma counter-screen; Drosophila S2 Gal4-VP16 UAS-luciferase, luminescence, 20 h; Potency, µM (titrated, usually from 53.6 µM), actives largely listed as inhibitors; actives 3.5% (n = 310,000); AID 2546;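 also: Gal4-VP16 expression switched on by copper sulfate through the metallothionein promoter; nearly all actives have a fitted effect of over 50% in size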
Chronic BCR inh: chronic active BCR signaling inhibition | ABC-DLBCL IkBa-CBG/CBR reporter, luminescence ratio, 4 h | Potency, µM (series often up to 46.1 µM), hits mostly inhibitors | actives 0.05% (n = 340,000); active = well fitted inhibition curve with a large enough effect in the signal ratio, with a control signal flat, not every such curve was filed as active; inconclusive = small, poorly fitted or top-dose-only effect, or effect the other way, or a change in a side signal; the % refers to the signal ratio
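TMD8 ABC-DLBCL cells carrying doxycycline-inducible green luciferase fused to IkappaBalpha plus unfused red luciferase were exposed to compounds (up to 46 uM) for 4 hrs at 37C. Activity came from the overlap-corrected green/red luminescence ratio.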
Giardia killer: Giardia lamblia killing; Giardia lamblia trophozoite viability; activity change, % at 7.66 µM, hits read low; actives 0.15% (n = 340,000); in the data active = activity change below about -80%; inconclusive = between about -30% and that limit;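 also: parasites exposed to compound for two days anaerobically before the ATP read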
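Media and compound were dispensed first, then trophozoites at 100 cells/well; plates sat 48 hrs at 37 deg C without oxygen before ATP luminescence reagent was added and read after 15-30 min at room temperature.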
RORg inh: inhibitors of mouse ROR gamma transcriptional activity; Drosophila S2 Gal4-RORgamma UAS-luciferase reporter, 20 h; Potency, µM (series often up to 53.6 µM), usual class: inhibitors; actives 5.4% (n = 310,000); AID 2551; also: nearly all actives have a fitted effect of over 60% in size
Target sequence (P51450 whole entry, looked up, the tested form may be a part): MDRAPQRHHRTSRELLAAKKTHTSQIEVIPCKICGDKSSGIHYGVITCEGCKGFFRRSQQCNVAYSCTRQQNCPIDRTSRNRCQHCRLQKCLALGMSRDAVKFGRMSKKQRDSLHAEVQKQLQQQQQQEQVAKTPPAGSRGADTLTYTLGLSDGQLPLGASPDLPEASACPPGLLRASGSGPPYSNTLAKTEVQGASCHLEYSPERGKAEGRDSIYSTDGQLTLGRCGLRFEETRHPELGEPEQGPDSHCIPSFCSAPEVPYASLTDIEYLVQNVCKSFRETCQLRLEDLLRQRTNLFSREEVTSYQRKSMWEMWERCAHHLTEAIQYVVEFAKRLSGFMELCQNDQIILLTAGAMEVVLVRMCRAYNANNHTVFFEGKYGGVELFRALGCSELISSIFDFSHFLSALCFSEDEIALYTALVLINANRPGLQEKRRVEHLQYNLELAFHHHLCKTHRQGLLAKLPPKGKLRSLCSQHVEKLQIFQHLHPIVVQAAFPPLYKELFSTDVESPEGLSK
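Compounds are pin-transferred onto Drosophila Schneider cells expressing a copper-inducible Gal4–ROR gamma transactivation domain fusion. After 1 hr, copper sulfate is added to 700 uM final; luciferase is read 20 hr later.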
SW480 rereplic: induces DNA re-replication in SW480 colon adenocarcinoma cells | SW480 DNA re-replication, Hoechst DNA content imaging, 48 h | Potency, µM (highest dose often 46.1 µM), hits mostly activators | actives 1.8% (n = 340,000); also: nearly all actives have a fitted effect of over 55% in size
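Per well, 250 cells were exposed to pinned compound for 48 hr. Nuclear DNA was visualised with Hoechst (40 min, 37 C) and total object intensity recorded by fluorescence scanning.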
Hits are given with their value; – = inactive; ? = inconclusive; · = not tested or not shown; [ ] = another dose, or the depositor's remark. Unless noted, calls follow the shape of the dose curve; as a rule, active = well fitted curve in the direction sought with a large enough effect; inconclusive = small, poorly fitted or top-dose-only effect, or another doubt; inactive = no such curve, though single readings can be large; an effect the other way counts as inactive or inconclusive.

SMILES	MCF10A rerep	Gal4-VP16 FLuc	Chronic BCR inh	Giardia killer	RORg inh	SW480 rereplic
COC(=O)C1=NN(C(=O)c2cccc(Cl)c2)C(O)(C(C)(C)C)C1 (centres undefined)	?	?	?	–	5µM	–
Cc1cccc(/C(N)=N/OC(=O)c2ccncc2)c1	–	?	?	–	7.1µM	–
O=C(CSc1nncs1)Nc1cc(-c2ccccc2)nn1-c1ccccc1	–	–	–	–	–	–
COc1ccc(OC)c(Nc2cc(C)nc3ccc(C)cc23)c1	?	·	·	–	·	18µM
CCn1c(C)nc2cc(C(=O)N/N=C/c3cccc(O)c3O)ccc21	?	11µM	–	–	2.2µM	?
O=C(Nc1ccc(N2CCOCC2)c(Cl)c1)c1ccc([N+](=O)[O-])o1	?	?	?	-89	–	–
COc1cc(C=C(c2nc3ccccc3s2)c2nc3ccccc3s2)ccc1O	21µM	–	?	–	–[10 µM]	?
Oc1cccc(C(O)CNCc2ccc(-c3ccccc3)cc2)c1 (centres undefined)	16µM	–	–	–	–	?
COc1cc(C(=O)ONC(=O)c2ccc(OC(F)F)cc2)cc(OC)c1OC	–	?	–	–	–	–
Cc1nnc(-c2ccccc2)c(=O)n1/N=C/c1c(O)ccc2ccccc12	–	18µM	?	–	?	6.5µM
COc1ccc(CNC(=O)CCCn2c(=S)[nH]c3cc4c(cc3c2=O)OCO4)cc1	–	–	–	–	–	?
COCc1ccc(CN2CCC(C(=O)Nc3cccc(-c4cccc(Cl)c4)c3)CC2)o1	?	8.9µM	?	–	18µM	?
Cn1c(N)c(-c2nc3cccnc3n2C)sc1=S	–	–	–	–	–	–
Cc1ccc(OCC(=O)N(C)CC(=O)NCc2ccco2)c(Br)c1	–	·	–	–	·	–
COc1ccc(-c2nc3ccccc3c(C(=O)Nc3ccc(S(=O)(=O)Nc4cc(C)on4)cc3)c2C)cc1	18µM	–	?	–	?	?
CCCC(C)C(=O)Nc1ccc(S(=O)(=O)Nc2nccc(C)n2)cc1 (centres undefined)	–	–	–	–	–	–
Oc1ccc(-c2csc(Nc3ncccn3)n2)c(O)c1	–	–	?	–	–	–
Cc1ccc(C(=O)Nc2nc(-c3ccccn3)cs2)o1	–	?	–	–	12.6µM	–
O=C(N/N=C/c1ccc([N+](=O)[O-])o1)c1ccncc1	–	?	?	–	?	–
CCOC(=O)CC1CCCCN1C(=O)c1cc(COc2cccc3cnccc23)on1 (centres undefined)	?	4µM	–	–	?	–
COc1cccc(C(=O)Nc2nc(-c3ccc4c(c3)OCO4)cs2)c1	16µM	–	?	–	–	–
CCCC(=O)NC(NC(=S)Nc1ccc(S(N)(=O)=O)cc1)C(Cl)(Cl)Cl (centres undefined)	–	–	–	–	–	–
O=C(Nc1nc(-c2cccs2)c(-c2cccs2)s1)C1(c2ccccc2)CC1	21µM	–	–	–	–	–
C#CCn1cc[n+](CC(=O)N(C)C)c1	–	–	–	–	–	–
CCc1ccc(NC(=S)N(CCCN2CCOCC2)Cc2ccccn2)cc1	–	–	–	–	–	–
SMILES	MCF10A rerep	Gal4-VP16 FLuc	Chronic BCR inh	Giardia killer	RORg inh	SW480 rereplic
FC(F)(F)c1cc(CCN2CCNC[C@@H]2CC2CCCCC2)cc(C(F)(F)F)c1	18µM	·	–	–	·	–
Cc1cccc(CN2CCN(C(=S)Nc3ccccc3)CC2)c1	–	?	–	–	4µM	–
Brc1cc(Br)c2nc(-c3ccc(N4CCOCC4)cc3)ccc2c1	9.2µM	–	?	–	?	8.2µM
COC(=O)/C=C/C1c2ccccc2C(OC)C1C (centres undefined)	·	–[10 µM]	·	·	–[10 µM]	·
CCOc1ccc(S(=O)(=O)N2CCCCC2)cc1NC(=O)C1CSC2(C)CCC(=O)N12 (centres undefined)	?	·	?	–	·	–
Cn1cncc1C#Cc1ccc2c(=O)c3ccccc3oc2c1	–	·	?	–	·	–
O=C1C=CC(=O)N1CCCCCCCCCCN1C(=O)C=CC1=O	?	·	·	–	·	6.51µM
CC(C)(C)c1cc(C(=O)N/N=C/c2ccco2)n[nH]1	–	–	–	–	–	–
CCC1COC(c2cccn2Cc2ccccc2Cl)=N1 (centres undefined)	–	–	–	–	8.9µM	–
CCCc1[nH][nH]c(=O)c1C(c1ccccc1)C(C#N)C#N (centres undefined)	–	–	–	–	–	–
Cc1cc(Cl)ccc1Oc1ccccc1C(=O)CC#N	23µM	–	–	–	?	–
Cc1ccc2nc(N3CCN(CCO)CC3)nc(-c3ccccc3)c2c1	3.7µM	–	–	–	–	12µM
CCOC(=O)c1[nH]c(C)c(C(=O)OCC(=O)N2CCc3ccccc32)c1C	23.1µM	–	?	–	–	–
CCOC(=O)C1=C(CSc2nc(-c3ccccc3)ccc2C#N)OC(N)=C(C#N)C1c1ccccc1 (centres undefined)	?	–	–	–	–	15µM
COc1ccc(OC)c(NC(=O)C23CC4CC(C2)CC(n2cnc(Br)n2)(C4)C3)c1	–	–	–	–	–	–
Cn1c(CNC(=O)CNS(=O)(=O)c2ccc(Br)cc2)cc(=O)n(C)c1=O	–	–	–	–	–	–
CCCCCC(=O)N/N=C(\C)c1ccccn1	–	0.562µM	?	–	0.355µM	–
Cc1ccc(S(=O)(=O)CC(=O)Nc2ncc([N+](=O)[O-])s2)cc1	–	–	?	-83.9	–	–
CN(C)CCNC(=O)c1cc(Br)ccc1Cl	–	–	–	–	–	–
COC(=O)Nc1ccc(S(=O)(=O)N2CCCC(C(=O)N3CCN(C)CC3)C2)cc1 (centres undefined)	–	–	–	–	–	–
Cc1noc(C)c1COC(=O)CCCc1nc2ccccc2s1	–	7.9µM	–	–	?	–
O=C(CSC1=NCCS1)NC(NC(=O)CSC1=NCCS1)c1ccccc1	–	–	–	–	?	–
CCOC(=O)N1CCN(c2c(F)cc3[nH]c(=S)[nH]c3c2Br)CC1	8.2µM	–	?	–	?	?
CN(Cc1ccccn1)C(=O)CC1C(=O)NCCN1Cc1ccc(F)cc1Cl (centres undefined)	–	–	–	–	–	?
COc1cccc(C2=Nn3c(nnc3-c3ccccc3OC)SC2)c1	·	–	·	·	?	·
SMILES	MCF10A rerep	Gal4-VP16 FLuc	Chronic BCR inh	Giardia killer	RORg inh	SW480 rereplic
COc1cc(OC)c(OC)cc1/C=N/NC(=O)c1ccc(=O)n(C)c1	–	–	–	–	–	–
CC1Cc2ccccc2N1C(=O)CO/N=C/c1ccccc1OC(F)F (centres undefined)	–	–	–	–	–	16µM
CNC(=S)NNC(=O)COc1cccc(C)c1C	–	7.1µM	–	–	1.4µM	–[9.22 µM]
CCCC(=O)NC(NC(=S)Nc1ccc(N=Nc2ccccc2)cc1)C(Cl)(Cl)Cl (centres undefined)	13µM	?	–	–	?	–
Cc1cc(C(=O)NCCc2ccc(S(N)(=O)=O)cc2)c(C)o1	–	–	–	–	–	–
S=C1NCN(C2CCCCC2)CN1CCc1ccccc1	–	3.98µM	–	–	2.82µM	–
